Results filed as inconclusive are left out. Where a call stands in place of a potency, no number is given. Unmarked numbers belong to inactive results. Active and inactive are the calls of the source. The call rests on the fitted dose curve; in most records, active means well fitted curve in the direction sought with a large enough effect in the repeat runs; inconclusive means weak or mixed curves; inactive means no such curve, though single readings can be large; an effect the other way counts as inactive or inconclusive.
How the values were obtained:
[1] = A CellTox Green Cytotoxicity Assay to monitor cytotoxicity in HEK293 cells - 40 hour (AID 1224871); conditions: CellTox Green fluorescence; series mostly up to 76.8 µM; further: nearly all actives have a fitted effect of over 45% in size
Method in brief: (§1)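 Read-out: fluorescence of a cell-impermeant cyanine dye staining DNA of dead cells, proportional to cytotoxicity. HEK293, 600 cells/well with reagent, compound (23 nL DMSO) added after 5 h; reads at 0, 8, 16, 24, 32, 40 h.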

[2] = qHTS RealTime-Glo MT Cell Viability Assay in HEK293 cells - 16 hour (AID 1224872); conditions: RealTime-Glo luminescence; series mostly up to 76.8 µM; further: top concentration of the series differs between compounds; nearly all actives have a fitted effect of over 50% in size
Method in brief: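 Luminescence generated by NanoLuc from substrate produced by living HEK293 cells served as the viability signal. Each value reflects the reading at its stated time point during continuous 40 h compound exposure at 37 C.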

[3] = qHTS RealTime-Glo MT Cell Viability Assay in HepG2 cells - 8 hour (AID 1224873); conditions: RealTime-Glo luminescence; series mostly up to 76.8 µM; further: nearly all actives have a fitted effect of over 55% in size
Method in brief: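 HepG2 cells (600/well) mixed with RealTime-Glo MT reagent, settled 5 h at 37 C/5% CO2 before compound addition. Nonlytic NanoLuc luminescence from viable-cell prosubstrate reduction read repeatedly during 40 h treatment at 37 C.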

[4] = qHTS RealTime-Glo MT Cell Viability Assay in HEK293 cells - 40 hour (AID 1224874); conditions: RealTime-Glo luminescence; max response: active compounds read low; further: nearly all actives have a fitted effect of over 50% in size
Method in brief: (§2)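 Luminescence readout at each listed time point; HEK293, 600 cells/well, RealTime-Glo MT reagent added with cells; compounds pinned (23 nL in DMSO) after 5 h at 37 C; continuous culture at 37 C.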

[5] = A CellTox Green Cytotoxicity Assay to monitor cytotoxicity in HEK293 cells - 24 hour (AID 1224875); conditions: CellTox Green fluorescence; series mostly up to 76.8 µM; further: nearly all actives have a fitted effect of over 45% in size
Method in brief: as §1

[6] = A CellTox Green Cytotoxicity Assay to monitor cytotoxicity in HepG2 cells - 16 hour (AID 1224876); conditions: CellTox Green fluorescence; series mostly up to 76.8 µM; further: nearly all actives have a fitted effect of over 45% in size; further: potency means the concentration at half of the fitted maximal effect
Method in brief: (§3)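 HepG2, 600 cells/well premixed w/ CellTox Green; 5 h settle, 37 C/5% CO2; pintool cpd add (DMSO); 37 C, 40 h; fluorescence read at 0, 8, 16, 24, 32, 40 h.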

[7] = qHTS RealTime-Glo MT Cell Viability Assay in HepG2 cells - 32 hour (AID 1224877); conditions: RealTime-Glo luminescence; series mostly up to 76.8 µM; further: nearly all actives have a fitted effect of over 55% in size
Method in brief: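 Tox21 10K library screened in qHTS format on HepG2 cells carrying RealTime-Glo reagents. Compounds were added after a 5 h preincubation, and the luminescent signal from continuous culture was measured repeatedly during 40 h treatment.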

[8] = A CellTox Green Cytotoxicity Assay to monitor cytotoxicity in HepG2 cells - 24 hour (AID 1224878); conditions: CellTox Green fluorescence; series mostly up to 76.8 µM; further: nearly all actives have a fitted effect of over 45% in size; further: potency means the concentration at half of the fitted maximal effect
Method in brief: as §3

[9] = A CellTox Green Cytotoxicity Assay to monitor cytotoxicity in HepG2 cells - 40 hour (AID 1224879); conditions: CellTox Green fluorescence; series mostly up to 76.8 µM; further: nearly all actives have a fitted effect of over 40% in size
Method in brief: as §3

[10] = qHTS RealTime-Glo MT Cell Viability Assay in HEK293 cells - 0 hour (AID 1224880); conditions: RealTime-Glo luminescence; series mostly up to 76.8 µM
Method in brief: as §2

| Compound | cytotoxicity increase [1] | activity change, negative = cytotoxicity [2] | viability change, negative = cytotoxic [3] | max response [4] | activity change [5] | cytotoxicity increase [6] | activity change, negative = cytotoxic [7] | cytotoxicity [8] | cytotoxicity increase [9] | activity change, negative = cytotoxicity [10] | Potency [1] | Potency [2] | Potency [3] | Potency [5] | Potency [6] | Potency [7] | Potency [8] | Potency [10] | Potency [9] |
| --- | --- | --- | --- | --- | --- | --- | --- | --- | --- | --- | --- | --- | --- | --- | --- | --- | --- | --- | --- |
| CC1=CC[C@@H]2C[C@H]1C2(C)C | 2.52% [at 15.8 µM] | 8.54% [at 15.8 µM] | 0.867% [at 15.8 µM] | 1.39% | 2.23% [at 15.8 µM, active compounds read high] | -4.53% [at 15.8 µM] | 2.7% [at 15.8 µM] | -4.03% [at 15.8 µM] | -3.58% [at 15.8 µM] | -16.1% [at 15.8 µM] |  |  |  |  |  |  |  |  |  |
| CC(=O)OC(C)C[N+](C)(C)C (stereo not drawn) |  |  |  | -1.13% |  |  |  |  |  |  | inactive | inactive | inactive | inactive | inactive | inactive | inactive | inactive |  |
| O=C(O)/C=C/c1ccc(O)c(O)c1 |  |  |  | -2.68% |  |  |  |  |  |  | inactive | inactive | inactive | inactive | inactive | inactive | inactive | inactive | inactive |
| C[C@@H]1C[C@H]2[C@@H]3CCC4=CC(=O)C=C[C@]4(C)[C@@]3(F)[C@@H](O)C[C@]2(C)[C@@]1(O)C(=O)COP(=O)(O)O |  |  |  | -21.2% |  |  |  |  |  |  | inactive | inactive | inactive | inactive | inactive | inactive | inactive | inactive | inactive |
| Cc1ccc2c(c1)CCCN2 |  |  |  | 1.39% |  |  |  |  |  |  | inactive | inactive | inactive | inactive | inactive | inactive | inactive | inactive | inactive |
| CC(C)COC(=O)COc1cc(Cl)c(Cl)cc1Cl |  |  |  | -15.9% |  |  |  |  |  |  | inactive | inactive | inactive | inactive | inactive | inactive | inactive | inactive | inactive |
| CCC(=O)OCc1ccc(OC)cc1 |  |  |  | 0.878% |  |  |  |  |  |  | inactive | inactive | inactive | inactive | inactive | inactive | inactive | inactive | inactive |
| COc1ccc(C)cc1 |  |  |  | 9.25% |  |  |  |  |  |  | inactive | inactive | inactive | inactive | inactive | inactive | inactive | inactive | inactive |
| c1ccc2sc(SSc3nc4ccccc4s3)nc2c1 | 14.8% [at 15.8 µM] | -1.01% [at 15.8 µM] | 2.86% [at 15.8 µM] | 15.6% | 14.2% [at 15.8 µM, active compounds read high] | 2.16% [at 15.8 µM] | 1.02% [at 15.8 µM] | 3.43% [at 15.8 µM] | 16.6% [at 15.8 µM] | -1.35% [at 15.8 µM] |  |  |  |  |  |  |  |  |  |
| O=NN(CCCl)C(=O)NCCCl |  |  |  | 8.5% |  |  |  |  |  |  | inactive | inactive | inactive | inactive | 4.77 µM (active) | inactive | 4.77 µM (active) | inactive |  |
| CNc1c2c(nn1C)CCCC2 |  |  |  | -3.57% |  |  |  |  |  |  | inactive | inactive | inactive | inactive | inactive | inactive | inactive | inactive | inactive |
| CC(C)(C)CCCCCCOC(=O)c1ccccc1C(=O)OCCCCCCC(C)(C)C |  |  |  | 7.13% |  |  |  |  |  |  | inactive | inactive | inactive | inactive | inactive | inactive | inactive | inactive | inactive |
| O=C(Nc1ccc(C(=O)O)c(O)c1)c1ccccc1 |  |  |  | 8.29% |  |  |  |  |  |  | inactive | inactive | inactive | inactive | inactive | inactive | inactive | inactive | inactive |
| CC(C)N=C=NC(C)C |  |  |  | 3.08% |  |  |  |  |  |  | inactive | inactive | inactive | inactive | inactive | inactive | inactive | inactive | inactive |
| CC(C)(C)C(O)/C=C/c1ccc2c(c1)OCO2 (stereo not drawn) |  |  |  | 1.57% |  |  |  |  |  |  | inactive | inactive | inactive | inactive | inactive | inactive | inactive | inactive | inactive |
| CCSC(=O)N(CC)CC |  |  |  | 0.524% |  |  |  |  |  |  | inactive | inactive | inactive | inactive | inactive | inactive | inactive | inactive | inactive |
| C=CCOC(=O)COCCC(C)C |  |  |  | -1.87% |  |  |  |  |  |  | inactive | inactive | inactive | inactive | inactive | inactive | inactive | inactive | inactive |
| COc1cc(NC(C)CCCN)c2ncccc2c1 (stereo not drawn) |  |  |  | -12.5% |  |  |  |  |  |  | inactive | inactive | inactive | inactive | inactive | inactive | inactive | inactive | inactive |
| Cc1ccc(N(CCO)CCO)cc1 |  |  |  | 0.166% |  |  |  |  |  |  | inactive | inactive | inactive | inactive | inactive | inactive | inactive | inactive | inactive |
| FC(F)(F)C(F)(F)C(F)(F)C(F)(F)CCI |  |  |  | -4.67% |  |  |  |  |  |  | inactive | inactive | inactive | inactive | inactive | inactive | inactive | inactive | inactive |
| COC(OC)OC |  |  |  | 11.5% |  |  |  |  |  |  | inactive | inactive | inactive | inactive | inactive | inactive | inactive | inactive | inactive |
| CCC1CCC(CCC(=O)O)C1 (stereo not drawn) |  |  |  | -15.6% |  |  |  |  |  |  | inactive | inactive | inactive | inactive | inactive | inactive | inactive | inactive | inactive |
| CC(=O)N[C@@H](Cc1ccc(O)cc1)C(=O)O |  |  |  | 8.17% |  |  |  |  |  |  | inactive | inactive | inactive | inactive | inactive | inactive | inactive | inactive | inactive |
| CCOCCC(=O)OCC |  |  |  | 4.01% |  |  |  |  |  |  | inactive | inactive | inactive | inactive | inactive | inactive | inactive | inactive | inactive |
| Cc1cc([N+](=O)[O-])ccc1N |  |  |  | -19.2% |  |  |  |  |  |  | inactive | inactive | inactive | inactive | inactive | inactive | inactive | inactive | inactive |
| NC(=O)CCCCC(N)=O |  |  |  | 1.27% |  |  |  |  |  |  | inactive | inactive | inactive | inactive | inactive |  | inactive | inactive | inactive |
| COc1ccc(-n2nc(C(F)F)cc2-c2ccc(S(C)=O)cc2)cc1 (stereo not drawn) |  |  |  | -24.7% |  |  |  |  |  |  | inactive | inactive | inactive | inactive |  |  |  | inactive |  |
| CC(=O)OCCC1CCCCC1 |  |  |  | 6.39% |  |  |  |  |  |  | inactive | inactive | inactive | inactive |  | inactive |  | inactive |  |
| CC(=O)c1ccc[nH]1 |  |  |  | -0.568% |  |  |  |  |  |  | inactive | inactive | inactive | inactive | inactive |  | inactive | inactive | inactive |
| Cc1cccc(C)c1NC(=O)c1cc(S(N)(=O)=O)c(Cl)cc1O |  |  |  | 1.94% |  |  |  |  |  |  | inactive | inactive | inactive | inactive | inactive |  | inactive | inactive | inactive |

Source: PubChem BioAssay (Tox21)
